PubChem BioAssay (Tox21)
Values without a mark were called inactive. Inconclusive results are not listed. A call without a number means that no potency is given here. Calls of active or inactive are those of the source. Unless noted, calls come from the whole dose curve; as a rule, active = well fitted curve in the direction sought with a large enough effect in the repeat runs; inconclusive = weak or mixed curves; inactive = no such curve, though single readings can be large; an effect the other way counts as inactive or inconclusive.

Columns and labels:
[1] = qHTS assay to identify small molecule antagonists of the sonic hedgehog signaling (Shh) pathway (AID 1259369; calls by dose curve; note: nearly all actives have a fitted effect of over 45% in size; note: potency is the fitted concentration of half-maximal effect)
In short: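 Inhibition of Shh signalling is measured as reduced Gli1-response-element firefly luciferase output in an NIH/3T3-derived stable reporter clone stimulated with conditioned medium for 24hr.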

[2] = qHTS assay to identify small molecule agonists of the androgen receptor (AR) signaling pathway in the presence of an antagonist - cell viability counter screen (AID 1259379);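 note: MDA-kb2 human breast cancer cells carrying an MMTV luciferase reporter; series mostly up to about 92 µM; nearly all actives have a fitted effect of over 25% in size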
In short: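 Fluorescence from CellTiter-Fluor, added after 15 hr and read 1 hr later, gave cell viability. Cells were MDA-kb2 exposed to compounds (15 concentrations) in the presence of 3.0uM nilutamide at 37C, 0% CO2.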

[3] = qHTS assay to identify small molecule agonists of the estrogen receptor beta (ER-beta) signaling pathway - cell viability counter screen (AID 1259380); note: nearly all actives have a fitted effect of over 30% in size; note: potency is the fitted concentration of half-maximal effect
In short: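 Same-well viability counter screen. Cells: ER-beta-UAS-bla HEK293T, plated 6 hr before compound, in 2% charcoal-stripped FBS. Compound exposure 16 hr, 37C; viability by CellTiter-Glo luminescence after 30 min at room temperature.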

[4] = qHTS assay to identify small molecule antagonists of the estrogen receptor beta (ER-beta) signaling pathway - cell viability counter screen (AID 1259382); note: series mostly up to about 92 µM; nearly all actives have a fitted effect of over 55% in size
In short: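 Following a 6 hr plating period, HEK293T cells carrying a UAS-driven beta-lactamase reporter under ER-beta control received compounds and 1nM E2 (final). After 16 hr at 37C and 2 hr substrate loading, CellTiter-Glo luminescence indicated viability.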

[5] = biological target: Estrogen receptor (Homo sapiens) (UniProt P03372); assay: qHTS assay to identify small molecule agonists of the estrogen receptor alpha (ER-alpha) signaling pathway in the presence of an antagonist (AID 1259383; calls by dose curve; note: top concentration of the series differs between compounds; nearly all actives have a fitted effect of over 15% in size)
Sequence of Estrogen receptor (Homo sapiens) (P03372 whole entry, looked up): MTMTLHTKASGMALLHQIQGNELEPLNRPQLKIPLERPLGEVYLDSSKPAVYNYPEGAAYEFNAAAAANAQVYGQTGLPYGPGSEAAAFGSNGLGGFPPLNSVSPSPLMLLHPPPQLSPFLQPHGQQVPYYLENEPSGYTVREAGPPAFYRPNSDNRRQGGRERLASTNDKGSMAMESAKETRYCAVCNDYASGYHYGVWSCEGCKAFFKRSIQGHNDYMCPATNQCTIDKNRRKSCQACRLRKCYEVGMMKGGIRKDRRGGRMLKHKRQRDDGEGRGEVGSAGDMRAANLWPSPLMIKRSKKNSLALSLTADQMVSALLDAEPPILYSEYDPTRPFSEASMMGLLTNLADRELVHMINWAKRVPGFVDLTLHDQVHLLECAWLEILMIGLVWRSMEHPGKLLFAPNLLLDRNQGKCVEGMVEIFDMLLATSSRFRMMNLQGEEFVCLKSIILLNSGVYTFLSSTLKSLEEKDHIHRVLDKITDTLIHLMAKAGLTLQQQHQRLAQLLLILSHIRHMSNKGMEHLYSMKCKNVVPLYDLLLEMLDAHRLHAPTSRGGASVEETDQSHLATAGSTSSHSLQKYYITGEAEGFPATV
In short: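 Cells are hormone-deprived for 5 days (charcoal-stripped FBS, no phenol red), plated for 24hr, spiked with 10.0nM ICI-182,780, then dosed at 15 concentrations. After 22hr at 37C, ONE-Glo luminescence reports ERE-luciferase activity.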

[6] = qHTS assay to identify small molecule agonists or antagonists of the thyroid stimulating hormone receptor (TSHR) signaling pathway - wild type cell line counter screen (AID 1259384; calls by dose curve)
In short: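 Wild-type Hek293 cells, 800/well, 18 h at 37C, then compound with Ro20-1724 for 30 min RT. cAMP by HTRF (cAMP-d2/anti-cAMP cryptate), 1 h RT, fluorescence read. 15 concentrations, triplicates.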

[7] = biological target: Thyrotropin receptor (Homo sapiens) (UniProt P16473); assay: qHTS assay to identify small molecule antagonists of the thyroid stimulating hormone receptor (TSHR) signaling pathway (AID 1259385; calls by dose curve; note: nearly all actives have a fitted effect of over 20% in size)
Sequence of Thyrotropin receptor (Homo sapiens) (P16473 whole entry, looked up): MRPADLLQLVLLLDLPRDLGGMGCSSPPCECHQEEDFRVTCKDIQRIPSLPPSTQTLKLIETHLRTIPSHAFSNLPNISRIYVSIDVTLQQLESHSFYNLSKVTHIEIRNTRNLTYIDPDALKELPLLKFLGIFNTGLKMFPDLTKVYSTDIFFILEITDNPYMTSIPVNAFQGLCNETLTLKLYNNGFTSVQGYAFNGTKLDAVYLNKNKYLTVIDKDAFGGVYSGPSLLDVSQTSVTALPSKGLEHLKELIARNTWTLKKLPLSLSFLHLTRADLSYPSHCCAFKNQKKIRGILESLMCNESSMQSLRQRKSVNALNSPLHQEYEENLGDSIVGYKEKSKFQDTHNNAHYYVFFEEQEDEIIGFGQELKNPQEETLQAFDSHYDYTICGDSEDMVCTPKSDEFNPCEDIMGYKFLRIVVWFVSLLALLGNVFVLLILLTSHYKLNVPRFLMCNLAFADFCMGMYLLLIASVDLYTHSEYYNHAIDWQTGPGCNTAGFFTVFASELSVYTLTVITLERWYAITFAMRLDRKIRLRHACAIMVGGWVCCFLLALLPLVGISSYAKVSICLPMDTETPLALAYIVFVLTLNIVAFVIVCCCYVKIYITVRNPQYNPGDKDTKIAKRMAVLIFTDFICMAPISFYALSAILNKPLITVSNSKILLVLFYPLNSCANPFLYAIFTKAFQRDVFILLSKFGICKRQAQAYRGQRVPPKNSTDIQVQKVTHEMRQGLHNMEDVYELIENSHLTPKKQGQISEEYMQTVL
In short: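 TSHR-HEK293 cells (800/well) plated 18 h, then compounds with Ro20-1724 and TSH at 1.5 ng/mL final, 30 min at room temperature. cAMP quantified by HTRF (cAMP-d2/anti-cAMP-cryptate, 1 h); 15 concentrations in triplicate.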

[8] = biological target: Progesterone receptor (Homo sapiens) (UniProt P06401); assay: qHTS assay to identify small molecule agonists of the progesterone receptor (PR) signaling pathway (AID 1346784; calls by dose curve; note: nearly all actives have a fitted effect of over 30% in size)
Sequence of Progesterone receptor (Homo sapiens) (P06401 whole entry, looked up): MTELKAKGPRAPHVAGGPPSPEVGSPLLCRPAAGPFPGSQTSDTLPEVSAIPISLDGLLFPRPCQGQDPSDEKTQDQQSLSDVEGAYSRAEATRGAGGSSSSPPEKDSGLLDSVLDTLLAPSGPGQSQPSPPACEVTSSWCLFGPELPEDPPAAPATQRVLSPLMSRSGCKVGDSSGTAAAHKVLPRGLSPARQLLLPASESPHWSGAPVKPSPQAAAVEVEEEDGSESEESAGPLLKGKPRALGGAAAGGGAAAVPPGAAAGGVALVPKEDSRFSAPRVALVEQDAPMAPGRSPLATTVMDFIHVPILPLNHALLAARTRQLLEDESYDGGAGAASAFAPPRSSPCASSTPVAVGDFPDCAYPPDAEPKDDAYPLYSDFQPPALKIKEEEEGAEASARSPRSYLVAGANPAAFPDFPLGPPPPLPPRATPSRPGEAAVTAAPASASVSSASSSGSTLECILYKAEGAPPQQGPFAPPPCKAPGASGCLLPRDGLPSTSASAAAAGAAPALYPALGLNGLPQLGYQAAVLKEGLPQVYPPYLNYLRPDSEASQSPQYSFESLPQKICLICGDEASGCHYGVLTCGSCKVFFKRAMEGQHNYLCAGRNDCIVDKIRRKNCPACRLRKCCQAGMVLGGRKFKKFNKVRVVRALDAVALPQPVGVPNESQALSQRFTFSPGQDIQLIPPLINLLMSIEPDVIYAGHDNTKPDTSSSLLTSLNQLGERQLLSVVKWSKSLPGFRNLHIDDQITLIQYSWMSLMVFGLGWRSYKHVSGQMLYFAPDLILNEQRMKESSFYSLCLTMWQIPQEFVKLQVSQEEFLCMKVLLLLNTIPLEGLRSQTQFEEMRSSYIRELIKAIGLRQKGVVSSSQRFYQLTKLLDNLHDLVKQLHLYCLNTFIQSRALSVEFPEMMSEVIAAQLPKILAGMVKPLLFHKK
In short: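 Reporter assay, GripTite PR-UAS-bla HEK 293T cells: 16 hr exposure to DMSO-dissolved compounds at 37C, 5% CO2, in steroid-depleted (2% charcoal-stripped FBS) medium; beta-lactamase measured by FRET fluorescence.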

[9] = biological target: Progesterone receptor (Homo sapiens) (UniProt P06401); assay: qHTS assay to identify small molecule antagonists of the progesterone receptor (PR) signaling pathway (AID 1346795; active = well fitted inhibition curve with a large enough effect in the signal ratio in the repeat runs, not every such curve was filed as active; the % refers to the signal ratio)
In short: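 Stimulus R5020 at 1 nM final; cells HEK293T PR-UAS-bla; medium with 2% charcoal-stripped FBS; compound exposure 16 hr at 37C, 5% CO2; detection by FRET beta-lactamase substrate, 2 hr, room temperature.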

[10] = qHTS assay to identify small molecule antagonists of the progesterone receptor (PR) signaling pathway - cell viability counter screen (AID 1346798); note: series mostly up to about 92 µM; nearly all actives have a fitted effect of over 50% in size
In short: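 In the same plates used for the beta-lactamase readout, cell viability of compound- and R5020-treated PR-UAS-bla HEK293T cells (16 hr, 37C) was assessed by CellTiter-Glo luminescence.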

[11] = qHTS assay to identify small molecule agonists of the progesterone receptor (PR) signaling pathway - cell viability counter screen (AID 1346799; calls by dose curve; note: nearly all actives have a fitted effect of over 45% in size)
In short: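 Multiplexed viability read: CellTiter-Glo luminescence, 30 min RT, following LiveBLAzer FRET measurement on PR-UAS-bla HEK293T cells exposed to compounds 16 hr.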

[12] = qHTS assay to identify small molecule antagonists of the TGF-beta/Smad signaling pathway - cell viability counter screen (AID 1346824); note: nearly all actives have a fitted effect of over 50% in size
In short: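 SBE-bla HEK 293T cells, incubated overnight, then compound plus 0.25 ng/mL TGF-beta1 (stock added) for 5 hr at 37 C. Viability was read in the same wells by CellTiter-Glo luminescence after 30 min at room temperature.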

[13] = qHTS assay to identify small molecule agonists of the TGF-beta/Smad signaling pathway - cell viability counter screen (AID 1346829); note: top concentration of the series differs between compounds; nearly all actives have a fitted effect of over 45% in size
In short: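 Luminescence from CellTiter-Glo, read after a 30 min room-temperature incubation, gives cell viability of SBE-bla HEK 293T cells treated 5 hr with compounds at 37 C.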

[14] = qHTS assay to identify small molecule agonists of the TGF-beta/Smad signaling pathway (AID 1346859; active = well fitted activation curve with a large enough effect in the signal ratio in the repeat runs, not every such curve was filed as active; the % refers to the signal ratio; note: series mostly up to about 77 µM)
In short: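 Screening used HEK 293T SBE-bla cells at 4,000/well. Test agents: 5 hr, 37 C. Detection: FRET substrate, 2 hr RT, then excitation 405 nm with emissions at 460 and 530 nm.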

[15] = biological target: Thyrotropin-releasing hormone receptor (Homo sapiens) (UniProt P34981); assay: qHTS assay to identify small molecule antagonists of the thyrotropin-releasing hormone receptor (TRHR) signaling pathway (AID 1346877; active = well fitted inhibition curve with a large enough effect in the repeat runs, not every such curve was filed as active; note: series mostly up to about 51 µM)
Sequence of Thyrotropin-releasing hormone receptor (Homo sapiens) (P34981 whole entry, looked up): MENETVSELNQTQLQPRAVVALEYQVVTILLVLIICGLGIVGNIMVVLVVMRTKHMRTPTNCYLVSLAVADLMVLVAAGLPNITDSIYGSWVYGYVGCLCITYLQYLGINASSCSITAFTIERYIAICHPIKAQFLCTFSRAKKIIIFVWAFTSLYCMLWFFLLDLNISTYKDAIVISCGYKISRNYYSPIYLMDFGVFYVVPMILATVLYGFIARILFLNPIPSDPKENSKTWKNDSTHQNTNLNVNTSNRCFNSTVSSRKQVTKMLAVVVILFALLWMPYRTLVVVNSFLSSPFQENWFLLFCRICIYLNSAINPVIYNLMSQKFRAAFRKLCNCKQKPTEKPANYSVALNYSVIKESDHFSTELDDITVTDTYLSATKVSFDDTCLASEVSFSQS
In short: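 Cells (TRHR-HEK293) are plated and kept 18 h at 37 °C/5% CO2. A calcium-sensitive dye is added for 2 h, compound follows for 5 min at room temperature, and TRH is then given at 1 nM final.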

[16] = biological target: Thyrotropin-releasing hormone receptor (Homo sapiens) (UniProt P34981); assay: qHTS assay to identify small molecule agonists of the thyrotropin-releasing hormone receptor (TRHR) signaling pathway (AID 1346891; calls by dose curve; note: series mostly up to about 58 µM)
In short: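 Readout was intracellular calcium fluorescence in TRHR-Hek293 cells. Cells were incubated 18 h, dye-loaded 2 h at 37 °C, and treated with compound in agonist mode.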

[17] = biological target: Estrogen receptor beta (Homo sapiens) (UniProt Q92731); assay: qHTS assay to identify small molecule antagonists of the estrogen receptor beta (ER-beta) signaling pathway (AID 1259378; active = well fitted inhibition curve with a large enough effect in the signal ratio in the repeat runs, not every such curve was filed as active; the % refers to the signal ratio; note: potency is the fitted concentration of half-maximal effect)
Sequence of Estrogen receptor beta (Homo sapiens) (Q92731 whole entry, looked up): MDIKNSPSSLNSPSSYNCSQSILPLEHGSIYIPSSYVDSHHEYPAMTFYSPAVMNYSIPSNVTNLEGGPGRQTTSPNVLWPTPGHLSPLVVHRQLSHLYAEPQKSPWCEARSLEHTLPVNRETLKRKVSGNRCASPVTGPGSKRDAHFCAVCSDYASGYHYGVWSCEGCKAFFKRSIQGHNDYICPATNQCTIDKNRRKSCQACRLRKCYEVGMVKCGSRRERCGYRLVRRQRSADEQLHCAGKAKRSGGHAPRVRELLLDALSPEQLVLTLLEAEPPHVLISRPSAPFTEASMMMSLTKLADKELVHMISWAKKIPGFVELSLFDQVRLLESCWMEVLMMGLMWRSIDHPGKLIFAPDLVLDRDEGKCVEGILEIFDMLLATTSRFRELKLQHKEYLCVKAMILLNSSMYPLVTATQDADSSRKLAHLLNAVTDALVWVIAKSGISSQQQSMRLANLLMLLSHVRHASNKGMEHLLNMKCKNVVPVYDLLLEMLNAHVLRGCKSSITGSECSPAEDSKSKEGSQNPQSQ
In short: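 ER-beta-UAS-bla HEK293T cells in 2% charcoal-stripped FBS medium treated with compound plus 1nM final 17-beta-estradiol for 16 hr at 37C. Beta-lactamase reporter read by FRET substrate fluorescence after 2 hours at room temperature.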

[18] = qHTS assay to identify small molecule agonists of the estrogen receptor alpha (ER-alpha) signaling pathway in the presence of an antagonist - cell viability counter screen (AID 1259386);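 note: series mostly up to about 92 µM; cells exposed to compounds for 22 h at 37 °C before the viability read; nearly all actives have a fitted effect of over 30% in size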
In short: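 Cells are starved of estrogens for 5 days in charcoal-stripped serum, seeded for 24hr and co-treated with ICI-182,780 (10.0nM final) and test compounds. After 22hr at 37C, viability is read as CellTiter-Fluor fluorescence.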

[19] = biological target: Androgen receptor (Homo sapiens) (UniProt P10275); assay: qHTS assay to identify small molecule agonists of the androgen receptor (AR) signaling pathway in the presence of an antagonist (AID 1259381; calls by dose curve; note: nearly all actives have a fitted effect of over 15% in size)
Sequence of Androgen receptor (Homo sapiens) (P10275 whole entry, looked up): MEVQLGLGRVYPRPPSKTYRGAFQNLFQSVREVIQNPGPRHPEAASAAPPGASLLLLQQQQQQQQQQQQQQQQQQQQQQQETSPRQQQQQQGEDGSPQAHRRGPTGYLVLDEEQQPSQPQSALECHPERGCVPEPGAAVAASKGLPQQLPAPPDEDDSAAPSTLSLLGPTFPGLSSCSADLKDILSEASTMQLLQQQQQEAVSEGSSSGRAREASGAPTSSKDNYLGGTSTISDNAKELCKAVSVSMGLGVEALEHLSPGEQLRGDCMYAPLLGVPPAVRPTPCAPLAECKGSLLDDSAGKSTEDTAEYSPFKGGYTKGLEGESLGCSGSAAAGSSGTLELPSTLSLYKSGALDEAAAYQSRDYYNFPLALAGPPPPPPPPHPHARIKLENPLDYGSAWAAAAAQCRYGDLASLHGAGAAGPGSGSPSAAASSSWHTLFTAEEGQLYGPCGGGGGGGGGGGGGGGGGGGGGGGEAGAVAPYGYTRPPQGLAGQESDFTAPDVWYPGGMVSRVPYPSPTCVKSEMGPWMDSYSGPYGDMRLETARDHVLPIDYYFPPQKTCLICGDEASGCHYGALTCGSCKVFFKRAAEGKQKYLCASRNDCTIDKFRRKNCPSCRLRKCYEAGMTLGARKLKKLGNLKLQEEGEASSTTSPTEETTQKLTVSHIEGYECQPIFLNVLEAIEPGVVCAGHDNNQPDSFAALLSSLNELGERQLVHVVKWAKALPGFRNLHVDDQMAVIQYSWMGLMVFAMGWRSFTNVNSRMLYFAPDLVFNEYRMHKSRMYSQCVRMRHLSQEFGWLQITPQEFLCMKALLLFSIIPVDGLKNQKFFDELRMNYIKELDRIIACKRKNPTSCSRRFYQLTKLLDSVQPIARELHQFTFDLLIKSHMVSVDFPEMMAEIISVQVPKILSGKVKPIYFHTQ
In short: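 Cells are MDA-kb2 (human breast carcinoma, MMTV-luc, AR/GR responsive). Nilutamide is present at 3.0uM final throughout; compounds are added at 15 concentrations and incubated 16hr at 37C before ONE-Glo luminescence detection.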

Structure (SMILES) | Potency [1] | Potency [2] | Potency [3] | Potency [4] | Potency [5] | Potency [6] | Potency [7] | outcome [8] | Potency [9] | Potency [10] | Potency [11] | Potency [12] | Potency [13] | outcome [14] | outcome [15] | Potency [16] | Potency [17] | Potency [18] | Potency [19]
CC(C)NCC(O)COc1ccc(CC(N)=O)cc1 (centres undefined) | inactive | inactive | inactive | inactive | inactive | inactive | inactive | inactive | inactive | inactive | inactive | inactive | inactive | inactive | inactive | inactive | – | – | –
CCN1CCC[C@H]1CNC(=O)c1c(OC)ccc(Br)c1OC | inactive | inactive | inactive | inactive | inactive | inactive | – | inactive | – | inactive | – | inactive | inactive | – | – | – | inactive | inactive | –
CCOC(=S)SSC(=S)OCC | inactive | inactive | inactive | inactive | inactive | inactive | – | inactive | inactive | – | – | inactive | inactive | – | – | – | – | inactive | –
CCc1nn(C2CCCCC2)c2cc(C3(C#N)CCC(C(=O)O)CC3)ccc12 (centres undefined) | inactive | – | 8.63 µM (active) | inactive | inactive | inactive | inactive | inactive | – | – | – | inactive | inactive | – | inactive | inactive | 13.7 µM (active) | – | –
O=C(O)C(c1ccc(Cl)cc1)c1ccc(Cl)cc1 | inactive | inactive | 61.1 µM (active) | – | inactive | inactive | inactive | inactive | inactive | – | – | inactive | inactive | inactive | inactive | inactive | inactive | inactive | –
CCOc1ccc(NC(=O)CC(C)=O)cc1 | inactive | inactive | inactive | inactive | – | – | – | inactive | – | – | inactive | inactive | inactive | – | inactive | inactive | inactive | inactive | –
OCCC1CCCCN1 (centres undefined) | inactive | – | inactive | inactive | inactive | inactive | – | inactive | – | inactive | inactive | inactive | inactive | – | – | – | inactive | – | –
CC(=O)N(CC(=O)N(C)C)c1ccccc1 | inactive | inactive | inactive | inactive | inactive | – | inactive | inactive | inactive | – | inactive | inactive | inactive | inactive | inactive | inactive | inactive | inactive | –
CCCCCCCCCCCCCCCBr | inactive | inactive | inactive | inactive | inactive | inactive | inactive | inactive | inactive | inactive | – | inactive | inactive | inactive | – | – | – | inactive | –
C[Si](C)O[Si](C)(C)O[Si](C)(C)O[Si](C)C | inactive | inactive | inactive | inactive | inactive | inactive | inactive | inactive | inactive | – | inactive | inactive | inactive | inactive | inactive | inactive | – | inactive | –
CC(C)c1ccccc1C(C)C | inactive | – | inactive | inactive | – | inactive | inactive | inactive | inactive | inactive | inactive | inactive | inactive | inactive | – | – | inactive | – | –
Cn1c(NCCN(CCO)CCCc2ccc([N+](=O)[O-])cc2)cc(=O)n(C)c1=O | inactive | inactive | inactive | inactive | – | inactive | inactive | – | – | inactive | inactive | inactive | inactive | – | inactive | inactive | inactive | inactive | –
O=C(NS(=O)(=O)/C=C/c1cccs1)c1ccc(F)cc1Br | inactive | inactive | inactive | inactive | inactive | – | – | inactive | – | inactive | inactive | inactive | inactive | inactive | inactive | inactive | – | inactive | inactive
O=C(O)/C=C/c1cnc[nH]1 | inactive | inactive | inactive | inactive | – | inactive | – | inactive | inactive | – | inactive | inactive | inactive | – | inactive | inactive | inactive | inactive | –
CCCOc1ccc2nc(NC(=O)OC)[nH]c2c1 | inactive | inactive | inactive | inactive | inactive | inactive | – | inactive | – | – | – | inactive | inactive | – | – | – | – | inactive | inactive
C=CCCCCCC | 58.9 µM (active) | inactive | inactive | inactive | inactive | inactive | inactive | inactive | – | inactive | inactive | inactive | inactive | inactive | inactive | inactive | inactive | inactive | –
NC(=S)N/N=C/c1cccnc1 | inactive | inactive | inactive | inactive | – | inactive | – | inactive | inactive | inactive | – | inactive | inactive | inactive | inactive | inactive | – | inactive | inactive
CCN(CC)C(C)=O | inactive | inactive | inactive | inactive | – | inactive | inactive | inactive | inactive | – | inactive | inactive | inactive | inactive | inactive | inactive | inactive | inactive | –
CN(C)CCCOc1nn(Cc2ccccc2)c2ccccc12 | inactive | – | – | inactive | inactive | inactive | inactive | inactive | – | – | inactive | inactive | inactive | inactive | inactive | inactive | inactive | inactive | –
